ALR H2O2 inh: inhibitors of human ALR sulfhydryl oxidase, primary screen, biochemical, H2O2 detection, HRP-luminol luminescence, single point | 290,000 compounds, 3.8% hits | purified ALR, DTT oxidation | FAD-linked sulfhydryl oxidase ALR (Homo sapiens), P55789 | inhibition, % (concentration not given with the values);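 active means mean replicate inhibition above about 79%, with every replicate also reaching it, limit read from the data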
PglD DTNB: C. jejuni PglD acetyltransferase inhibitors, primary screen, biochemical, DTNB colorimetric, single point; UDP-N-acetylbacillosamine N-acetyltransferase PglD (Campylobacter jejuni); purified PglD enzyme, DTNB colorimetric CoA detection; inhibition, % at 12.5 µM; 360,000 compounds, 0.098% hits; AID 602405, 2012; in the data active means inhibition above about 16%, passing the limit was not always enough
ERp5 inh: inhibitors of ERp5-driven insulin aggregation, primary screen, biochemical, turbidity, absorbance 650 nm, single point. 350,000 compounds, 0.05% hits. inhibition, % at 9.99 µM. 90 min. Protein disulfide-isomerase A6 (Homo sapiens), Q15084;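 active means mean replicate inhibition above about 25%, with every replicate also reaching it, limit read from the data, passing the limit was not always enough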
PDI turbidity: inhibitors of human PDI, primary screen, biochemical, turbidity, single point, plate reader; Protein disulfide-isomerase (Homo sapiens), P07237; PDI insulin aggregation turbidity, A650, 90 min; inhibition, % at 10 µM; 350,000 compounds, 0.052% hits;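 active means mean inhibition across replicates of 30% or more, whatever share of single replicates reach that level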
Target sequence (P07237 whole entry, looked up): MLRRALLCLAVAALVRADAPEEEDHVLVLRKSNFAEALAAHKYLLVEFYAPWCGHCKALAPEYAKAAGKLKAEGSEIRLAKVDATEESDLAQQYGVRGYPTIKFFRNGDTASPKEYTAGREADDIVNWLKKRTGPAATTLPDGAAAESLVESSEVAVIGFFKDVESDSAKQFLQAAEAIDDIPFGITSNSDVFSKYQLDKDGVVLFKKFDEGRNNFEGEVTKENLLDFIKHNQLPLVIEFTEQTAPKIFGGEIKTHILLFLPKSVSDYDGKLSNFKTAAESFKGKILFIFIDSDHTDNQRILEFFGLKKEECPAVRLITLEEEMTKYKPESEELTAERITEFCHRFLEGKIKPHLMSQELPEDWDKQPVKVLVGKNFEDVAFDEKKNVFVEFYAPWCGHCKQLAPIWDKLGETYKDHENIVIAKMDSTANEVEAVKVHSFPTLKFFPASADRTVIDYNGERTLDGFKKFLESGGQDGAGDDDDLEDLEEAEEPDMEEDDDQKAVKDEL
ARNT TACC3 PPI: disruptors of ARNT/TACC3 protein interaction, primary screen, biochemical, AlphaScreen, single concentration | Transforming acidic coiled-coil-containing protein 3 (Homo sapiens), Q9Y6A5 | AlphaScreen His-ARNT PAS-B/GST-TACC3 binding, luminescence; TACC3 fragment carries E629A point mutation | inhibition, % at 9.99 µM | 390,000 compounds, 0.66% hits | AID 623870, 2012;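 active means mean inhibition of replicates at least 50% and at least half of replicates each reaching 50%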
NRP1-CendR mod: modulators of CendR peptide binding to NRP-1, primary screen, biochemical, fluorescence polarization, uHTS; FAM-RPARPAR peptide binding to NRP-1; inhibition, % at 25 µM; 360,000 compounds, 0.85% hits;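 active means inhibition or corrected inhibition above about 18%, plus a signal ratio from 0.5 to 1.5, limit read from the data, passing the limit was not always enough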
Hits are given with their value; n = inactive; u = inconclusive; x = no result shown. This is one part of a sample in which hits are shown more often than they occur.

SMILES	ALR H2O2 inh	PglD DTNB	ERp5 inh	PDI turbidity	ARNT TACC3 PPI	NRP1-CendR mod
c1ccc(-c2nc(-c3ccccn3)nc(-c3ccccn3)n2)nc1	n	n	n	n	51.3	n
Cc1c(N=Cc2ccc[nH]2)c(=O)n(-c2ccccc2)n1C	97.0	n	n	n	n	n
C[C@H]1CN([C@@H](C)CO)C(=O)Cc2cc(NC(=O)Nc3ccccc3)ccc2O[C@@H]1CN(C)S(=O)(=O)c1ccc(F)cc1	x	n	n	x	n	x
O=S(=O)(c1ccc(F)cc1)N1CCCCN2[C@H](CO)[C@H](c3ccc(-c4ccccc4)cc3)[C@@H]2C1	x	n	n	x	n	x
Cc1ccc(S(=O)(=O)Nc2cccc3ncccc23)cc1	n	n	n	n	n	n
Cc1cc2cc(CNS(=O)(=O)c3ccccc3)ccc2n1C	96	n	n	x	n	n
Cc1noc(C)c1S(=O)(=O)Nc1ccc2c(c1)C(=O)N([C@@H](C)CO)C[C@@H](C)[C@H](CN(C)S(C)(=O)=O)OCCCC[C@@H](C)O2	x	n	n	x	n	x
CC(=O)Nc1cccc(NC(=O)CSc2ccc(-c3ccco3)nn2)c1	u	n	n	n	n	n
O=C(O)c1ccnc(C(=O)O)c1	x	x	x	n	56.6	n
Cn1c(-c2ccc3nc(N)sc3c2)nc2cc(N)ccc21	99	n	x	n	n	n
O=C(NC[C@H]1[C@H](c2ccccc2)[C@@H](CO)N1Cc1ccccn1)C1CC1	x	n	n	x	n	x
C/C(O)=C\c1nc2ccccc2oc1=O	94.8	n	x	n	x	n
CNC[C@@H]1Oc2c(NC(=O)c3cc(C)nn3C)cccc2C(=O)N([C@H](C)CO)C[C@@H]1C	x	n	n	x	n	x
CCCC(c1nnnn1Cc1ccco1)N1CCN(c2cc(Cl)ccc2C)CC1 (centres undefined)	n	n	x	n	n	n
O=C1ON=C(c2ccc([N+](=O)[O-])cc2)/C1=C/c1ccccc1O	98	n	n	n	n	n
O=C(C[C@H]1CC[C@@H]2[C@H](COC[C@H](O)CN2C(=O)Nc2ccc(F)cc2)O1)NCCCN1CCOCC1	x	n	n	x	n	x
O=C(O)c1ccc(N/N=C/C2=Cc3ccccc3OC2)cc1	98	n	n	n	n	n
COc1ccc(-c2nc(CS(=O)CC(=O)NCCN3CCCCC3C)c(C)o2)cc1OC (centres undefined)	100	n	n	n	n	n
COc1cc(/C=C/C(=O)OCC(=O)NCCC2=CCCCC2)ccc1O	98.8	x	n	n	n	n
COC(=O)c1ccc(NC(=O)CSCc2ccc(C)cc2)cc1	n	n	x	n	n	n
CCCNC(=O)N(C)C[C@@H]1Oc2ncc(C3=CCCC3)cc2C(=O)N([C@@H](C)CO)C[C@@H]1C	x	n	n	x	n	x
Cc1cccc(-n2c(C)n[nH]c2=S)c1	n	n	n	n	n	n
C[C@@H]1CCCCO[C@H](CN(C)C(=O)NC2CCCCC2)[C@H](C)CN([C@@H](C)CO)C(=O)c2cc(NS(=O)(=O)c3ccc(Cl)cc3)ccc2O1	x	n	n	x	n	x
Cc1cccc(C(=O)NC(=S)NNC(=O)c2ccc(Cl)cc2)c1	96.1	x	x	n	n	n
Oc1ccc(/C=N/NC(=S)NC2CC3CCC2C3)cc1 (centres undefined)	99	n	x	n	x	n
Fc1ccc2[nH]c3c(Cl)ncnc3c2c1	95.4	x	n	n	x	n
CCCCCC(=O)NNC(=S)NC(C)=O	n	x	n	n	71.4	n
O=C(CN(c1cccc(Br)c1)S(=O)(=O)c1ccccc1)N/N=C/c1cc([N+](=O)[O-])ccc1O	n	n	n	n	n	49.7
COC(=O)Cc1ccc(NC(=S)NN2CCOCC2)cc1	n	n	n	n	n	n
CCN(CC)CCN1c2ccccc2Sc2ccccc21	99.7	n	n	n	n	n

Screening results deposited in PubChem by several laboratories.
